# Results: PubChem BioAssay (NCATS)
# Inconclusive results are not listed. Active and inactive are the calls of the source. Calls follow the shape of the dose curve; as a rule, active = well fitted curve in the direction sought with a large enough effect; inconclusive = small, poorly fitted or top-dose-only effect, or another doubt; inactive = no such curve, though single readings can be large; an effect the other way counts as inactive or inconclusive.
# Target: Rap guanine nucleotide exchange factor 3 (Homo sapiens) (UniProt O95398)
# Experiment: Counterscreen qHTS for antagonist of cAMP-regulated guanine nucleotide exchange factor 3 (EPAC1) (AID 1645888);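 also: fluorescence loss as bound BODIPY-GDP is released from Rap1B; % of control where 0% means no effect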
# Details: Rap1B-BODIPY-GDP nucleotide exchange, fluorescence; series mostly up to 154 µM; activity change, negative = inhibition: at the top concentration
# Summary of the method: (§1)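 Rap1B-BODIPY-GDP 250 nM + GDP 50 uM; cpds 7-pt, final 9.74 nM–152 uM (activator mode) or from 7.32 nM upwards (inhibitor mode); RT; FI 480/540 nm at 5 and 30 min, then ± cAMP, reread.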
# Chain of Rap guanine nucleotide exchange factor 3 (Homo sapiens) (O95398 whole entry, looked up): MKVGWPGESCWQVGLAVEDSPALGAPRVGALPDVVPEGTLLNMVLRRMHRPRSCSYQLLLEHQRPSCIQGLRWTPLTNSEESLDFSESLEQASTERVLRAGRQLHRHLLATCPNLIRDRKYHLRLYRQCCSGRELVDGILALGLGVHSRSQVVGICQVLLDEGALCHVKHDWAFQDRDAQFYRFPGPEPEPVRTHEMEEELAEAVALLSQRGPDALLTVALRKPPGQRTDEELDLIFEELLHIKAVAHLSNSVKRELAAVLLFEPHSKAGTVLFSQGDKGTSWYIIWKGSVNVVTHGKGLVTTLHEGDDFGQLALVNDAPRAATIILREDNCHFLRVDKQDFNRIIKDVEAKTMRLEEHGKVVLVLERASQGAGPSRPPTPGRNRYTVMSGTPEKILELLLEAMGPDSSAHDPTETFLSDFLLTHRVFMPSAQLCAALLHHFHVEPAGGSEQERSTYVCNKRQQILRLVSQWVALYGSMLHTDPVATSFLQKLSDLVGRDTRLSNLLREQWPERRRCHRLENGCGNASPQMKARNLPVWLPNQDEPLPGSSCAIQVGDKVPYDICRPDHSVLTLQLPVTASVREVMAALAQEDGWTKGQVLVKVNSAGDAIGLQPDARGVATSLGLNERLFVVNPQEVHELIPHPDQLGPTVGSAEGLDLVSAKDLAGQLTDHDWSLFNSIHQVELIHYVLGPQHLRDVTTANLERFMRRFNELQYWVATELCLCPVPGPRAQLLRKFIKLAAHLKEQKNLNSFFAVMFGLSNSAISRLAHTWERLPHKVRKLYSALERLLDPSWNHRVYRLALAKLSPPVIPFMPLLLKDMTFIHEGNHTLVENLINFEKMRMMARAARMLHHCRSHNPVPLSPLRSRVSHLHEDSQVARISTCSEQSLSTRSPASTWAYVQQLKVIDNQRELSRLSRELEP
row,Structure (SMILES),"activity change, negative = inhibition"
1,CCN(CC)C(=S)Oc1c(Cl)cccc1Cl,-19.4% [at 30.8 µM] (inactive)
2,C/C(C/C(C)=C1/SC(=S)NC1=O)=C1\SC(=S)NC1=O,3.37% (inactive)
3,COc1ccc(C(=O)N2CCc3cc(OC)c(OC)cc3C2c2ccc(OC)c(OC)c2)cc1 (stereo not given),-5.18% [at 30.8 µM] (inactive)
4,Cc1ccc2c(c1)CCCN2C(=O)c1cc(C)c(C)s1,18.5% (inactive)
5,COc1ccc([N+](=O)[O-])cc1NC(=S)Nc1ccccc1,33% (inactive)
6,Cc1nc(Cl)sc1C(=O)NC(C)c1ccc(Cl)cc1 (stereo not given),3.6% (inactive)
7,CO/N=C/c1ccc(Sc2ccccc2)c([N+](=O)[O-])c1,-14.9% [at 30.8 µM] (inactive)
8,CC(=O)N(/N=C1/C(=O)Nc2ccccc21)c1ccccc1,9.34% (inactive)
9,CN1CCN(CCC(=O)Nc2ccc(Cl)cc2)CC1,14.3% (inactive)
10,O=C(c1ccco1)N(CCC(c1ccccc1)c1ccco1)Cc1ccco1 (stereo not given),-3.77% (inactive)
11,Oc1ccc(-c2c(-c3ccsc3)sc3ccccc23)cc1,-8.26% [at 30.8 µM] (inactive)
12,CN1CCN(C(CNC(=O)c2ccc(Br)o2)c2ccc(F)cc2)CC1 (stereo not given),-2.27% [at 30.8 µM] (inactive)

# Target: Rap guanine nucleotide exchange factor 3 (Homo sapiens) (UniProt O95398)
# Experiment: Counterscreen qHTS for agonist of cAMP-regulated guanine nucleotide exchange factor 3 (EPAC1) (AID 1645889); also: nearly all actives have a fitted effect of over 40% in size; also: potency is read from the fitted curve at half-maximal effect; as to activation: % of control where 0% means no effect
# Details: EPAC1 Rap1B-BODIPY-GDP exchange, fluorescence; series mostly up to 154 µM; activation: at the top concentration
# Summary of the method: as §1
Structure (SMILES),activation,Potency
O=C1CSC2(C(=O)N(Cc3cccc(C(F)(F)F)c3)c3ccccc32)N1c1ccc(F)c(F)c1 (stereo not given),-6.65% (inactive),
O=c1oc2ccccc2nc1/C=C(O)/C=C\c1ccccc1,-0.436% [at 30.8 µM] (inactive),
CC(=O)NC(CCS(C)(=O)=O)C(=O)Nc1cccc(C)c1C (stereo not given),10.1% (inactive),
Nc1ccc(-c2c3ccc(=O)cc-3oc3cc(O)ccc23)c(C(=O)O)c1,,31.6 µM (active)
COc1ccc(C(=O)N2CCc3cc(OC)c(OC)cc3C2c2ccc(OC)c(OC)c2)cc1 (stereo not given),15.1% [at 30.8 µM] (inactive),
O=C(c1ccc2c(c1)N(Cc1ccccc1)CCS2)N1CCCCC1,24.8% (inactive),
Cc1cccc(CN2[C@@H](CC(C)C)COCCS2(=O)=O)c1,4.6% (inactive),
COc1c(-c2ccccc2)oc2c(ccc3occc32)c1=O,21.6% (inactive),
C=CCc1cc(/C=C/c2nc(O)c([N+](=O)[O-])c(=O)[nH]2)cc(OC)c1O,11.4% (inactive),
CNC(=O)NC(=O)C(NC1CCCc2ccccc21)c1ccccc1 (stereo not given),24.9% (inactive),
COc1cnc(-c2ccccn2)nc1Oc1c(C)cccc1C,-4.32% (inactive),
O=c1ccc(-c2ccccc2)nn1Cc1c(F)cccc1Cl,-4.21% (inactive),
Cn1c(N)c(C(=O)COC(=O)COc2ccccc2C#N)c(=O)n(C)c1=O,3.75% [at 30.8 µM] (inactive),
O=c1oc2cc(O)ccc2cc1-c1nc2ccccc2o1,,70.8 µM (active)
CCn1c2ccccc2c2nnc(SCC(=O)N(C)C3CCS(=O)(=O)C3)nc21 (stereo not given),4.22% [at 30.8 µM] (inactive),
COc1cccc(CC(=O)Nc2ccc(S(=O)(=O)Nc3nccs3)cc2)c1,9.39% [at 30.8 µM] (inactive),
Cc1ccc2nc(NC(=O)CSc3ncnc4c3oc3ccccc34)sc2c1,24.5% (inactive),
O=C1NC(=O)C2(N1)C(=O)c1cccc3cccc2c13 (stereo not given),,44.7 µM (active)
O=C(NC1CCC(O)CC1)c1cccc2cccnc12 (stereo not given),14.2% (inactive),
Nc1nnc(-c2cccc(F)c2)s1,17.1% (inactive),
COc1cc(/C=C2\SC(=S)N(NS(=O)(=O)c3ccc(C)cc3)C2=O)cc(OC)c1OC,-6.13% (inactive),
O=C(CC[C@H]1O[C@@H](n2ccc(=O)[nH]c2=O)[C@H](O)[C@@H]1O)NCc1cccc2ccccc12,1.2% (inactive),
CSc1nc(N2CCOCC2)c2c3c(sc2n1)CCCC3,21.1% (inactive),
